{
  "source": "PubChem BioAssay (Tox21)",
  "note": "Values joined by “and” are separate entries in the source; they are usually repeats but may differ in a detail not shown here. Equal values may be shown once. Where a structure was tested more than once in an assay, its records may differ in their call. Active and inactive are the calls of the source. A call without a number means that no potency is given here. Unless noted, the call rests on the fitted dose curve.",
  "data": [
    {"tested_on": "not listed separately", "test": "qHTS assay to identify small molecule antagonists of the thyroid receptor (TR) signaling pathway - cell viability counter screen (AID 743064; active means well fitted curve in the direction sought with a large enough effect in the repeat runs; inconclusive means weak or mixed curves; inactive means no such curve, though single readings can be large; an effect the other way counts as inactive or inconclusive; further: nearly all actives have a fitted effect of over 50% in size; further: potency means the concentration at half of the fitted maximal effect)", "conditions": "GH3.TRE-Luc viability, CellTiter-Fluor, 24 h; series mostly up to 70.3 µM; activity change, negative = cytotoxic: at the top concentration", "outline": "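In-well cytotoxicity read by CellTiter-Fluor (30 min, 37 C) following 23.5 h exposure of GH3 cells bearing a TRE-luciferase sensor. Compounds were added alongside 1 nM (final) T3 to drive TR transactivation.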", "values": [
      {"compound": "Cc1ccc(N)c(N)c1", "Potency": "13.7 µM (active) and 24.3 µM (active)"},
      {"compound": "CC(C)(c1cc(Cl)c(O)c(Cl)c1)c1cc(Cl)c(O)c(Cl)c1", "Potency": "inactive and 61.1 µM (active)"},
      {"compound": "CCC(=O)O[C@H]1CC[C@H]2[C@@H]3CCC4=CC(=O)CC[C@]4(C)[C@H]3CC[C@]12C", "Potency": "inactive and 43.3 µM (active)"},
      {"compound": "CC(C)C(=O)OCC(C)(C)C(OC(=O)C(C)C)C(C)C", "note": "(stereo unspecified)", "activity change, negative = cytotoxic": "28.9% (inactive)"},
      {"compound": "Oc1cc(Cl)ccc1Cl", "Potency": "inactive"},
      {"compound": "CNC(=O)Oc1cccc2c1OC(C)(C)O2", "Potency": "inactive"},
      {"compound": "CCOc1cc(C=O)ccc1O", "Potency": "inactive"}
    ]},
    {"tested_on": "not listed separately", "test": "qHTS assay to identify small molecule antagonists of the thyroid receptor (TR) signaling pathway (AID 743065; active means well fitted curve in the direction sought with a large enough effect in the repeat runs; inconclusive means weak or mixed curves; inactive means no such curve, though single readings can be large; an effect the other way counts as inactive or inconclusive; further: nearly all actives have a fitted effect of over 55% in size; further: potency means the concentration at half of the fitted maximal effect)", "conditions": "GH3.TRE-Luc, T3-stimulated luciferase inhibition, 23.5 h; series mostly up to 70.3 µM; activity, negative = inhibition: at the top concentration", "outline": "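GH3.TRE-Luc rat pituitary cells (two TREs driving luciferase) were dosed with compound, then stimulated with 1 nM T3 (final) for 23.5 h at 37 C. ONE-Glo luminescence was the read-out, with CellTiter-Fluor fluorescence as the cytotoxicity counter-screen.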", "values": [
      {"compound": "CCC(C)c1ccc(O)cc1", "note": "(stereo unspecified)", "activity, negative = inhibition": "-15.9% [at 95 µM] (inactive)"},
      {"compound": "O=c1oc2ccccc2c(O)c1C(CC(O)c1ccc(-c2ccc(Br)cc2)cc1)c1ccccc1", "note": "(stereo unspecified)", "Potency": "29.8 µM (active) and 57.9 µM (active)"},
      {"compound": "c1ccc(NNc2ccccc2)cc1", "Potency": "68.6 µM (active)"},
      {"compound": "C=CC(=O)OCCO", "activity, negative = inhibition": "-8.12% (inactive)"},
      {"compound": "Cc1c(COC(=O)[C@@H]2[C@H](/C=C(\\Cl)C(F)(F)F)C2(C)C)cccc1-c1ccccc1", "Potency": "15 µM (active) and 15.3 µM (active)"},
      {"compound": "C#CCOS(=O)OC1CCCCC1Oc1ccc(C(C)(C)C)cc1", "note": "(stereo unspecified)", "Potency": "4.33 µM (active)"},
      {"compound": "Cc1cc(Cl)ccc1OCCCC(=O)O", "Potency": "inactive"},
      {"compound": "N#CCCCl", "Potency": "inactive"},
      {"compound": "CC(C)N(C(=O)SCC(Cl)=C(Cl)Cl)C(C)C", "Potency": "53.8 µM (active) and 61.1 µM (active)"},
      {"compound": "Cc1cc(C)cc(C)c1", "Potency": "inactive"},
      {"compound": "CCCCNC(=O)n1c(NC(=O)OC)nc2ccccc21", "Potency": "7.66 µM (active) and 8.63 µM (active)"},
      {"compound": "CCC(C)(c1ccc(O)cc1)c1ccc(O)cc1", "Potency": "61.1 µM (active)"},
      {"compound": "Cc1ccc(N)c(N)c1", "Potency": "12.2 µM (active) and 19.3 µM (active)"},
      {"compound": "CC(C)(c1cc(Cl)c(O)c(Cl)c1)c1cc(Cl)c(O)c(Cl)c1", "Potency": "21.7 µM (active) and 48.6 µM (active)"},
      {"compound": "S=C1NCCN1", "Potency": "inactive"},
      {"compound": "Oc1cc(Cl)ccc1Cl", "Potency": "inactive"},
      {"compound": "CCOc1cc(C=O)ccc1O", "Potency": "inactive"}
    ]},
    {"tested_on": "thyroid hormone receptor (rat, GH3 cells)", "test": "qHTS assay to identify small molecule agonists of the thyroid receptor (TR) signaling pathway (AID 743066)", "conditions": "GH3.TRE-Luc cells, TR agonist luciferase, 24 h; series mostly up to 83.9 µM; activation: at the top concentration", "values": [
      {"compound": "O=[N+]([O-])c1ccc(O)c([N+](=O)[O-])c1", "Potency": "inactive"},
      {"compound": "c1ccc(P(c2ccccc2)c2ccccc2)cc1", "Potency": "inactive"},
      {"compound": "CCC(C)c1ccc(O)cc1", "note": "(stereo unspecified)", "Potency": "inactive"},
      {"compound": "CC(C)=CC1C(C(=O)OCc2coc(Cc3ccccc3)c2)C1(C)C", "note": "(stereo unspecified)", "Potency": "inactive"},
      {"compound": "O=[N+]([O-])c1c(Cl)c(Cl)c(Cl)c(Cl)c1Cl", "Potency": "inactive"},
      {"compound": "CC1(C)C(C=C(Cl)Cl)C1C(=O)OC(C#N)c1cccc(Oc2ccccc2)c1", "note": "(stereo unspecified)", "Potency": "inactive"},
      {"compound": "ClC1C(Cl)C(Cl)C(Cl)C(Cl)C1Cl", "note": "(stereo unspecified)", "Potency": "inactive"},
      {"compound": "O=c1oc2ccccc2c(O)c1C(CC(O)c1ccc(-c2ccc(Br)cc2)cc1)c1ccccc1", "note": "(stereo unspecified)", "activation": "-8.56% (inactive)"},
      {"compound": "CCCCCc1cc(O)cc(O)c1", "Potency": "inactive"},
      {"compound": "CCOc1cc(Oc2ccc(C(F)(F)F)cc2Cl)ccc1[N+](=O)[O-]", "Potency": "inactive"},
      {"compound": "Brc1ccc(Oc2cc(Br)c(Br)cc2Br)c(Br)c1", "Potency": "inactive"},
      {"compound": "c1ccc(NNc2ccccc2)cc1", "Potency": "inactive"},
      {"compound": "CCC(CC)Nc1c([N+](=O)[O-])cc(C)c(C)c1[N+](=O)[O-]", "Potency": "inactive"},
      {"compound": "CCCCN(CC)c1c([N+](=O)[O-])cc(C(F)(F)F)cc1[N+](=O)[O-]", "Potency": "inactive"},
      {"compound": "Oc1ccc(-c2ccccc2)cc1", "activation": "-3.89% (inactive)"},
      {"compound": "CCC(C)c1cc([N+](=O)[O-])cc([N+](=O)[O-])c1O", "note": "(stereo unspecified)", "Potency": "inactive"},
      {"compound": "C=CC(=O)OCCO", "Potency": "inactive"},
      {"compound": "Cc1c(COC(=O)[C@@H]2[C@H](/C=C(\\Cl)C(F)(F)F)C2(C)C)cccc1-c1ccccc1", "Potency": "inactive"},
      {"compound": "C#CCOS(=O)OC1CCCCC1Oc1ccc(C(C)(C)C)cc1", "note": "(stereo unspecified)", "activation": "-10.5% (inactive)"},
      {"compound": "Cc1cc(Cl)ccc1OCCCC(=O)O", "Potency": "inactive"},
      {"compound": "N#CCCCl", "Potency": "inactive"},
      {"compound": "CC(C)N(C(=O)SCC(Cl)=C(Cl)Cl)C(C)C", "activation": "-6.45% (inactive)"},
      {"compound": "Cc1cc(C)cc(C)c1", "Potency": "inactive"},
      {"compound": "O=C(CCl)c1ccccc1", "Potency": "inactive"},
      {"compound": "CCCCNC(=O)n1c(NC(=O)OC)nc2ccccc21", "Potency": "inactive"},
      {"compound": "CCOC(=O)C(C)OC(=O)c1cc(Oc2ccc(C(F)(F)F)cc2Cl)ccc1[N+](=O)[O-]", "note": "(stereo unspecified)", "Potency": "inactive"},
      {"compound": "CCC(C)(c1ccc(O)cc1)c1ccc(O)cc1", "activation": "-8.23% (inactive)"},
      {"compound": "Cc1ccc(N)c(N)c1", "Potency": "inactive"},
      {"compound": "CCC(=O)O[C@H]1CC[C@H]2[C@@H]3CCC4=CC(=O)CC[C@]4(C)[C@H]3CC[C@]12C", "Potency": "inactive"},
      {"compound": "S=C1NCCN1", "Potency": "inactive"},
      {"compound": "CC(C)C(=O)OCC(C)(C)C(OC(=O)C(C)C)C(C)C", "note": "(stereo unspecified)", "Potency": "inactive"},
      {"compound": "Oc1cc(Cl)ccc1Cl", "Potency": "inactive"},
      {"compound": "CCOc1cc(C=O)ccc1O", "Potency": "inactive"}
    ]},
    {"biological_target": "Estrogen receptor (Homo sapiens) (UniProt P03372)", "sequence (P03372 whole entry, looked up)": "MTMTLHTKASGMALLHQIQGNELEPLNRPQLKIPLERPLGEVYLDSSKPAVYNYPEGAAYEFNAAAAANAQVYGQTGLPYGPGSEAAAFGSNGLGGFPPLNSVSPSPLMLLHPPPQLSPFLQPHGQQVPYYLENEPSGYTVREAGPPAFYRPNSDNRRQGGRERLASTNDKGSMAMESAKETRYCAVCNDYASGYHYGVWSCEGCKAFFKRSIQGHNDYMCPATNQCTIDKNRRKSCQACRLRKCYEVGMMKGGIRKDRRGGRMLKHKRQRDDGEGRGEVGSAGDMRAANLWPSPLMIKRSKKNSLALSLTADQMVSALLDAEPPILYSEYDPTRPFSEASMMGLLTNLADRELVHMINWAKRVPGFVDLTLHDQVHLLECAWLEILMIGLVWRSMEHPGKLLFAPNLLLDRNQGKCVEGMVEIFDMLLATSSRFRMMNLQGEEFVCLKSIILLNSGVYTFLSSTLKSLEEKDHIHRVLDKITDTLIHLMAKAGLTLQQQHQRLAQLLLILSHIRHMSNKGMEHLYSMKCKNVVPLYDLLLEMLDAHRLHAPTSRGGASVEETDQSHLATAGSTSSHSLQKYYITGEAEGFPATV", "test": "qHTS assay to identify small molecule antagonists of the estrogen receptor alpha (ER-alpha) signaling pathway (AID 743069; active means well fitted curve in the direction sought with a large enough effect in the signal ratio in the repeat runs, not every such curve was filed as active; inconclusive means weak or mixed curves, or effect the other way; inactive means no such curve, though single readings can be large or run the other way; the % refers to the signal ratio; further: potency means the concentration at half of the fitted maximal effect)", "conditions": "HEK293 ER-alpha-UAS-bla, beta-lactamase ratio, antagonist mode; series mostly up to 69.4 µM; activity, negative = inhibition: at the top concentration", "outline": "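In this cell-based reporter format, GripTite HEK293 cells harbouring ER-alpha-UAS-bla were grown overnight with 2% charcoal-stripped FBS, dosed with DMSO-dissolved compounds, then challenged with 17beta-estradiol. After 18 hr at 37C, beta-lactamase activity was detected by FRET fluorescence.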", "values": [
      {"compound": "O=[N+]([O-])c1ccc(O)c([N+](=O)[O-])c1", "activity, negative = inhibition": "-70.7% [at 79.1 µM] (inactive)"},
      {"compound": "c1ccc(P(c2ccccc2)c2ccccc2)cc1", "Potency": "inactive"},
      {"compound": "CC(C)=CC1C(C(=O)OCc2coc(Cc3ccccc3)c2)C1(C)C", "note": "(stereo unspecified)", "activity, negative = inhibition": "-30.8% (inactive)"},
      {"compound": "O=[N+]([O-])c1c(Cl)c(Cl)c(Cl)c(Cl)c1Cl", "Potency": "inactive"},
      {"compound": "CC1(C)C(C=C(Cl)Cl)C1C(=O)OC(C#N)c1cccc(Oc2ccccc2)c1", "note": "(stereo unspecified)", "Potency": "inactive"},
      {"compound": "CCOc1cc(Oc2ccc(C(F)(F)F)cc2Cl)ccc1[N+](=O)[O-]", "activity, negative = inhibition": "-11.9% (inactive)"},
      {"compound": "Brc1ccc(Oc2cc(Br)c(Br)cc2Br)c(Br)c1", "activity, negative = inhibition": "-41.2% (inactive)"},
      {"compound": "Oc1ccc(-c2ccccc2)cc1", "Potency": "inactive"},
      {"compound": "c1nc[nH]n1", "Potency": "inactive"},
      {"compound": "CCC(C)c1cc([N+](=O)[O-])cc([N+](=O)[O-])c1O", "note": "(stereo unspecified)", "Potency": "inactive and 6.92 µM [inhibitor] (active)"},
      {"compound": "Cc1c(COC(=O)[C@@H]2[C@H](/C=C(\\Cl)C(F)(F)F)C2(C)C)cccc1-c1ccccc1", "Potency": "inactive"},
      {"compound": "CCCCNC(=O)n1c(NC(=O)OC)nc2ccccc21", "activity, negative = inhibition": "-13.4% (inactive)"},
      {"compound": "CCC(C)(c1ccc(O)cc1)c1ccc(O)cc1", "Potency": "616 nM [inconclusive] (active) and 309 nM [inconclusive] (active)"},
      {"compound": "CC(C)C(=O)OCC(C)(C)C(OC(=O)C(C)C)C(C)C", "note": "(stereo unspecified)", "activity, negative = inhibition": "2.11% [at 79.1 µM] (inactive)"}
    ]}
  ]
}
